VACV mCherry inh = qHTS for Stage-Specific Inhibitors of Vaccinia Orthopoxvirus: mCherry Reporter Primary qHTS; Vaccinia virus mCherry reporter infection, fluorescence; Potency, µM (top dose mostly 36.5 µM), for inactives: at the top dose activity change, negative = inhibition, usual class: inhibitors; hit rate 0.63% among 310,000; calls by dose curve; tested in A549 cells; further: potency means the concentration at half of the fitted maximal effect; nearly all actives have a fitted effect of over 35% in size
HCV inhibitor = qHTS Assay for Inhibitors of Hepatitis C Virus (HCV). Potency, µM (doses to about 41.8 µM), inactives show at the highest dose activity change, negative = inhibition, actives largely listed as inhibitors. Huh7.5.1 HCVcc-Cre infection, luciferase reporter, 44 h. hit rate 3.4% among 340,000. AID 651820, 2012; further: potency means the concentration at half of the fitted maximal effect
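Reporter virus HCVcc-Cre (~0.5 moi) infects cells exposed to compound; seeding density 1,000 cells/well with 4 h settling beforehand. Luminescence, 15 sec read, taken 44 h post-infection following a 15 min RT substrate incubation.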
HCMV antiviral = qHTS Assay for inhibitors of the human cytomegalovirus (HCMV) | HFF cells, HCMV-luciferase reporter, 72 h; stronger effect = lower value | activity change, negative = inhibition, % at 57.5 µM | hit rate 4.5% among 410,000 | AID 1259415, 2018; in the data active means activity change below about -60%; inconclusive means no clear call, values can overlap the other calls; inactive means above about -39%
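Human foreskin fibroblasts infected with luciferase-reporter HCMV at MOI 1 PFU/cell, compounds at two doses. Luciferase measured 72 h post infection; normalized to buffer-only basal and Salinomycin (10uM) controls.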
FMDV antiviral = High Throughput Screening for Foot and Mouth Disease Virus Antivirals; FMDV antiviral cell-based qHTS; Potency, µM (top dose mostly 57.9 µM), for inactives: at the highest dose activity change, negative = inhibition, hits mostly inhibitors; hit rate 1.2% among 410,000; calls by dose curve; tested in HEK293T cells; further: read-out not given here; potency means the concentration at half of the fitted maximal effect; nearly all actives have a fitted effect of over 45% in size
Vaccinia Venus = qHTS for Stage-Specific Inhibitors of Vaccinia Orthopoxvirus: Venus Reporter Primary qHTS; Vaccinia virus Venus reporter expression, fluorescence; Potency, µM (doses to about 36.5 µM), for inactives: at the highest dose activity change, negative = inhibition, hits mostly inhibitors; hit rate 0.46% among 330,000; AID 720580, 2013; calls by dose curve; tested in A549 cells; further: potency means the concentration at half of the fitted maximal effect; nearly all actives have a fitted effect of over 30% in size
Sm TGR inh = qHTS Assay for the Inhibitors of Schistosoma Mansoni Peroxiredoxins. Schistosoma mansoni thioredoxin glutathione reductase (TGR), Q962Y6. purified TGR, DTNB reduction, TNB absorbance 405 nm. Potency, µM (titrated, usually from 114 µM), without a hit: at the top dose activity change, negative = inhibition, most hits filed as inhibitors. hit rate 3% among 360,000. AID 485364, 2010; further: potency means the concentration at half of the fitted maximal effect; nearly all actives have a fitted effect of over 60% in size
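Kinetic colorimetric format: TGR-catalysed, NADPH-driven DTNB reduction monitored via TNB absorbance. Enzyme dispensed at 20 nM; compound exposure 15 min at room temperature before reaction start.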
Numbers without * were called inactive; [ ] = remark or other dose. This is a sample that favours compounds with a hit; in the whole collection about 9.3% have one here. Unless noted, the call rests on the fitted dose curve; in most records, active means well fitted curve in the direction sought with a large enough effect; inconclusive means small, poorly fitted or top-dose-only effect, or another doubt; inactive means no such curve, though single readings can be large; an effect the other way counts as inactive or inconclusive. On the % scale 0 is the no-effect control and ±100 the full control effect.

`[N-]=[N+]=N[C@@H](CCN1CC[C@H](O)CCC1=O)c1ccccc1` gave VACV mCherry inh -25.6%, HCV inhibitor 34.3%, HCMV antiviral 23.9, FMDV antiviral -10.0%, Vaccinia Venus -6.3% and Sm TGR inh 7.9%.
Screening CN1C(=O)/C(=C\c2ccncc2)SC1=Nc1ccccc1 returned VACV mCherry inh inconclusive, HCV inhibitor -28.1%, HCMV antiviral -67.0*, FMDV antiviral inconclusive, Vaccinia Venus -22.0% and Sm TGR inh 2.1%.
`Cc1cc(SCC(=O)c2cccs2)nc2ccccc12` gave VACV mCherry inh inconclusive, HCV inhibitor 10µM*, HCMV antiviral 52.4, FMDV antiviral 78.1%, Vaccinia Venus inconclusive and Sm TGR inh -9.0%.
For Cc1ccc(C)c(N2CCN(C(=O)c3cc4ccccc4oc3=O)CC2)c1 the results were VACV mCherry inh -14.9%, HCV inhibitor -20.0%, HCMV antiviral -62.1*, FMDV antiviral 0.0%, Vaccinia Venus -20.9% and Sm TGR inh 5.0%.
`CN(NC(=O)NN(C)C(=O)c1ccccc1)C(=O)c1ccccc1` gave VACV mCherry inh inactive, HCV inhibitor 19.2%, HCMV antiviral -21.9, FMDV antiviral -7.2% and Vaccinia Venus -6.1%.
Screening CCN(CC(=O)NCc1cccs1)C(=O)CCCOc1ccccc1 returned HCV inhibitor 0.5%, HCMV antiviral 0.0, FMDV antiviral 14.8% and Sm TGR inh -2.0%.
Screening CCOC(=O)COc1ccc(C2C(C(=O)OC)=C(C)NC3=C2C(=O)c2ccccc23)cc1Cl (stereo not drawn) returned VACV mCherry inh -8.7%, HCMV antiviral -101.8*, FMDV antiviral -14.3%, Vaccinia Venus 3.1% and Sm TGR inh 5.8%.
For CN(C(=O)CC1C(=O)NCCN1Cc1ccc(F)c(F)c1)C1CCOCC1 (stereo not drawn) the results were VACV mCherry inh -3.4%, HCV inhibitor 16.4%, HCMV antiviral -20.9, FMDV antiviral -3.8%, Vaccinia Venus -14.4% and Sm TGR inh 44.7µM*.
CSc1oc(-c2ccco2)nc1S(=O)(=O)c1ccc(C)cc1 was read as VACV mCherry inh -24.7%, HCV inhibitor -0.3%, HCMV antiviral -0.8, FMDV antiviral 13.1%, Vaccinia Venus -7.8% and Sm TGR inh inconclusive.
COc1cccc(OCCOCC(O)CN2CCN(Cc3ccc(Cl)cc3)CC2)c1 (stereo not drawn) was read as VACV mCherry inh -24.2%, HCV inhibitor inconclusive, HCMV antiviral inconclusive, FMDV antiviral 0.0%, Vaccinia Venus -10.8% and Sm TGR inh -1.8%.
For CCC(=O)NC(/C=C/c1ccccc1)c1cc([N+](=O)[O-])c2cccnc2c1O (stereo not drawn) the results were HCV inhibitor 0.5%, HCMV antiviral 26.8 and Sm TGR inh -18.8%.
COC(=O)c1ccc(OC(=O)C2CC(=O)N(c3cccc(C)c3)C2)cc1 (stereo not drawn) was read as HCV inhibitor 1.4%, HCMV antiviral 0.7, FMDV antiviral -0.5% and Sm TGR inh -35.7%.
`CN(C(=O)CN1C(=O)NC(C)(c2cccc(Br)c2)C1=O)C1CCCCC1` (stereo not drawn) gave VACV mCherry inh -22.6%, HCV inhibitor 21.4%, HCMV antiviral -16.7, FMDV antiviral inconclusive, Vaccinia Venus -18.8% and Sm TGR inh 3.1%.
For Fc1ccc(Nc2nc(SCc3cccc(F)c3)nc3ccccc23)cc1 the results were VACV mCherry inh -1.2%, HCMV antiviral -87.4*, FMDV antiviral -3.2%, Vaccinia Venus -12.1% and Sm TGR inh 9.3%.
Screening CC(C)N1CCC(N2CCN(Cc3ccc4nonc4c3)CC2CCO)CC1 (stereo not drawn) returned VACV mCherry inh inactive, HCV inhibitor inconclusive, HCMV antiviral -21.6, FMDV antiviral 0.8%, Vaccinia Venus -4.7% and Sm TGR inh -4.8%.
Screening CC1=C(CC(=O)c2ccc(Cl)cc2)C(=O)c2ccccc2C1=O returned HCV inhibitor 4.47µM*, HCMV antiviral -22.0, FMDV antiviral 3.9% and Sm TGR inh inconclusive.
For Clc1ccc(CN=C(Nc2ccccc2)NC2CCCCC2)cc1 the results were VACV mCherry inh -21.5%, HCV inhibitor inconclusive, HCMV antiviral -77.3*, FMDV antiviral -23.5%, Vaccinia Venus -23.0% and Sm TGR inh 0.3%.
Screening CCCCSc1nc(O)c(C2OC(=O)c3c2ccc(OC)c3OC)c(=O)n1C (stereo not drawn) returned VACV mCherry inh -12.3%, HCV inhibitor 20.2%, HCMV antiviral 22.2, FMDV antiviral inconclusive, Vaccinia Venus -9.9% and Sm TGR inh -16.9%.
O=C(NCC(=O)N(c1ccc2c(c1)OCO2)C(C(=O)NC1CCCC1)c1cccs1)c1ccco1 (stereo not drawn) was read as VACV mCherry inh inactive, HCV inhibitor -2.9%, HCMV antiviral 1.4, FMDV antiviral -9.2%, Vaccinia Venus -14.6% and Sm TGR inh -2.6%.
Screening CNC[C@H](CC1CCCCC1)NC[C@H](CO)NCCc1cccc(C(F)(F)F)c1 returned VACV mCherry inh inconclusive, HCV inhibitor inconclusive, HCMV antiviral -100.1*, FMDV antiviral -16.0%, Vaccinia Venus 20µM* and Sm TGR inh 0.6%.
Screening CC(OC(=O)c1ccc(S(C)(=O)=O)c([N+](=O)[O-])c1)C(=O)NC1C2CC3CC(C2)CC1C3 (stereo not drawn) returned HCMV antiviral -97.1* and FMDV antiviral 31.6µM*.
Cc1ccccc1S(=O)(=O)Oc1ccc2ccc(O)cc2c1 was read as HCV inhibitor 22.4µM*, HCMV antiviral 12.6, FMDV antiviral 19.1% and Sm TGR inh -7.5%.
Screening O=C(NCc1ccco1)c1ccccc1-c1ccccc1 returned HCV inhibitor -4.1%, HCMV antiviral -79.8*, FMDV antiviral -15.3% and Sm TGR inh inconclusive.
For COc1ccccc1C(=O)NCC(=O)Nc1cccnc1 the results were Sm TGR inh 2.4%.
CCCN1CCN(CCCNC(=O)c2ccc3c(c2)sc2nc(-c4ccc(OC)cc4)cn23)CC1 was read as VACV mCherry inh 4.47µM*, FMDV antiviral 13.0%, Vaccinia Venus inconclusive and Sm TGR inh -2.6%.
`COc1ccc(CCNC(=O)CS(=O)Cc2nc(-c3ccccc3Cl)oc2C)cc1OC` (stereo not drawn) gave HCV inhibitor 8.6%, HCMV antiviral -16.0, FMDV antiviral -12.9% and Sm TGR inh 56.2µM*.

From PubChem BioAssay
